The source made the active and inactive calls.

In PubChem BioAssay one finds composite z-score and z-score data, which are given here for five molecules.

Assay [1] in a line: small molecules captured by biotinylated probe aFSTL3 – biochemical, small-molecule microarray, fluorescence 635/667, stem cell growth factor project, primary screen (AID 1064).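 Note: measures binding of the biotinylated anti-FSTL3 antibody to printed compounds.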 Conditions: higher = more signal.
Assay [2] can be described thus: binders from COS7 lysate, DM2A8 probe, primary screen, torsin A project, cell lysate, small-molecule microarray, fluorescence 635/667 (AID 1065). The note with it: higher = more signal, COS7 lysate expressing mutant human TOR1A.
Assay [3] in a line: small molecules captured by biotinylated probe aFGF2 – biochemical, small-molecule microarray, fluorescence 635/667, stem cell growth factor project, primary screen (AID 1067).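 Note: measures binding of biotinylated aFGF2 protein to printed compounds on slides; z-score merges feature fluorescence and signal-to-noise across triplicate slides.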 Conditions: higher = more signal.
Assay [4] can be described thus: small molecules captured by biotinylated probe aFGF10 – biochemical, small-molecule microarray, fluorescence 635/667, stem cell growth factor project, primary screen (AID 1071).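 Note: score merges 667 nm spot intensity and signal to noise from triplicate slides.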 The note with it: higher = more signal.
For assay [5], the target named is Neurogenic locus notch homolog protein 2 (Homo sapiens) (UniProt Q04721). Put plainly: small molecules binding Notch2 protein – biochemical, small-molecule microarray, 635 nm fluorescence, stem cell growth factors, primary screen (AID 1073). Conditions: higher = more signal.
The target of assay [6] is Pro-neuregulin-1, membrane-bound isoform (Homo sapiens) (UniProt Q02297). Put plainly: small molecules binding neuregulin-1 protein – biochemical, small-molecule microarray, fluorescence 635/667, psychiatric disease protein project, primary screen (AID 1075).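 Note: score combines 667 nm spot fluorescence with signal to noise.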 The note with it: NRG1 binding, 635 nm fluorescence, higher = more signal.
The subject of assay [7] is Neuregulin-1 EGF-like domain. Put plainly: small molecules binding NRG1 EGF domain – biochemical, small-molecule microarray, 635 nm fluorescence, primary screen (AID 1081).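 Note: binding of the protein to compounds printed on small-molecule microarray slides.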 Conditions: higher = more signal.
Assay [8] can be described thus: FRG1 expression reporter modulators in myotubes – cell-based, C2C12 myotubes, firefly/Renilla luciferase, luminescence, FRG1 inhibition for FSHD, primary screen (AID 1084). The note with it: FRG1 promoter luciferase, higher = more signal, called active from +8 up or from −8 down.
Assay [9] in a line: small molecules captured by biotinylated probe aFST – biochemical, small-molecule microarray, fluorescence 635/667, stem cell growth factor project, primary screen (AID 1086).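 Note: score merges 667 nm fluorescence with signal-to-noise of each printed compound spot.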 Conditions: higher = more signal.
Assay [10] in a line: binders of probe aHhip on microarray, primary screen, stem cell growth factor project, biochemical, small-molecule microarray, fluorescence 635/667 (AID 1087).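 Note: score merges spot fluorescence at 667nm with spot signal to noise ratio.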 The note with it: higher = more signal.
Assay [11] has as its system PRMT1 (protein arginine N-methyltransferase 1). Put plainly: small molecules binding arginine methyltransferase PRMT1 – biochemical, small-molecule microarray, 635 nm fluorescence, primary screen (AID 1088).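 Note: binding of Prmt1 protein to compounds spotted on small-molecule microarray slides.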 The note with it: higher = more signal.
A short description of assay [12]: growth effects on S. cerevisiae YJM789 – YJM789 clinical isolate, OD600, 24 h, basal, primary screen (AID 1089).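 Note: growth of clinical yeast isolate S. cerevisiae YJM 789 seeded 1000 cells per well; test concentration not given here.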 The note with it: higher = more signal, called active from +8 up or from −8 down.
Assay [13] in a line: S. pombe growth modifiers, basal conditions – strain 972, OD600, 24 h, no modulator, primary screen (AID 1090).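 Note: basal condition with compound alone and no growth modifier present; test concentration not given here.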 The note with it: S. pombe 972 growth, higher = more signal, called active from +8 up or from −8 down.
The nature of assay [14]: budding yeast growth modifiers under rapamycin – strain BY4716, OD600, 96 h, primary screen (AID 1091). Note: test concentration not given here. The note with it: S. cerevisiae BY4716 + rapamycin, higher = more signal, called active from +8 up or from −8 down.
Assay [15] has as its target Torsin-1A-interacting protein 2 (Homo sapiens) (UniProt Q8NFQ8). The experiment in a line: small molecules binding lysate-expressed LULL1 – cell lysate, human LULL1 lysate, 635/667 nm fluorescence, primary screen (AID 1092).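 Note: probe is lysate of COS7 cells overexpressing human LULL1; score merges per-feature 667 nm fluorescence with signal-to-noise.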 The note with it: small-molecule microarray, hLULL1 lysate binding, 635 nm fluorescence; higher = more signal.
Assay [16] is described as follows: optical density change of DRC41 E. coli – strain DRC41, OD650, 24 h, E. coli filamentation project, primary screen (AID 1093).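 Note: MC1000 strain lacking acrAB efflux and sulA so SOS filamentation is blocked; test concentration not given here.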 Conditions: E. coli DRC41 growth, higher = more signal, called active from +8 up or from −8 down.
The nature of assay [17]: probe aLefty2 binding to arrayed compounds – biochemical, biotinylated probe, 635/667 nm fluorescence, primary screen (AID 1094).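 Note: score merges spot fluorescence near 667 nm with spot signal-to-noise ratio.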 Conditions: small-molecule microarray, higher = more signal.
Assay [18] has as its system Noggin (protein binding on small-molecule microarray). The experiment in a line: small molecules binding Noggin protein – biochemical, 635/667 nm fluorescence, primary screen (AID 1095).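 Note: score merges 667 nm feature fluorescence with signal to noise over triplicate slides.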 The note with it: 635 nm fluorescence, higher = more signal.
For assay [19], the target named is Neurogenic locus notch homolog protein 3 (Homo sapiens) (UniProt Q9UM47). Put plainly: small molecules binding NOTCH3 protein – biochemical, 635/667 nm fluorescence, primary screen (AID 1096). Conditions: small-molecule microarray, 635 nm fluorescence, higher = more signal.
Assay [20] in a line: probe aEGFR binding to arrayed compounds – biochemical, biotinylated probe, 635/667 nm fluorescence, primary screen (AID 1097).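 Note: probe is a biotinylated anti-EGFR antibody binding compounds printed on slides; score combines fluorescence near 667 nm and signal to noise of each spot.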 Conditions: small-molecule microarray, higher = more signal.

Neurogenic locus notch homolog protein 2 (Homo sapiens), sequence (Q04721 whole entry, looked up, canonical isoform): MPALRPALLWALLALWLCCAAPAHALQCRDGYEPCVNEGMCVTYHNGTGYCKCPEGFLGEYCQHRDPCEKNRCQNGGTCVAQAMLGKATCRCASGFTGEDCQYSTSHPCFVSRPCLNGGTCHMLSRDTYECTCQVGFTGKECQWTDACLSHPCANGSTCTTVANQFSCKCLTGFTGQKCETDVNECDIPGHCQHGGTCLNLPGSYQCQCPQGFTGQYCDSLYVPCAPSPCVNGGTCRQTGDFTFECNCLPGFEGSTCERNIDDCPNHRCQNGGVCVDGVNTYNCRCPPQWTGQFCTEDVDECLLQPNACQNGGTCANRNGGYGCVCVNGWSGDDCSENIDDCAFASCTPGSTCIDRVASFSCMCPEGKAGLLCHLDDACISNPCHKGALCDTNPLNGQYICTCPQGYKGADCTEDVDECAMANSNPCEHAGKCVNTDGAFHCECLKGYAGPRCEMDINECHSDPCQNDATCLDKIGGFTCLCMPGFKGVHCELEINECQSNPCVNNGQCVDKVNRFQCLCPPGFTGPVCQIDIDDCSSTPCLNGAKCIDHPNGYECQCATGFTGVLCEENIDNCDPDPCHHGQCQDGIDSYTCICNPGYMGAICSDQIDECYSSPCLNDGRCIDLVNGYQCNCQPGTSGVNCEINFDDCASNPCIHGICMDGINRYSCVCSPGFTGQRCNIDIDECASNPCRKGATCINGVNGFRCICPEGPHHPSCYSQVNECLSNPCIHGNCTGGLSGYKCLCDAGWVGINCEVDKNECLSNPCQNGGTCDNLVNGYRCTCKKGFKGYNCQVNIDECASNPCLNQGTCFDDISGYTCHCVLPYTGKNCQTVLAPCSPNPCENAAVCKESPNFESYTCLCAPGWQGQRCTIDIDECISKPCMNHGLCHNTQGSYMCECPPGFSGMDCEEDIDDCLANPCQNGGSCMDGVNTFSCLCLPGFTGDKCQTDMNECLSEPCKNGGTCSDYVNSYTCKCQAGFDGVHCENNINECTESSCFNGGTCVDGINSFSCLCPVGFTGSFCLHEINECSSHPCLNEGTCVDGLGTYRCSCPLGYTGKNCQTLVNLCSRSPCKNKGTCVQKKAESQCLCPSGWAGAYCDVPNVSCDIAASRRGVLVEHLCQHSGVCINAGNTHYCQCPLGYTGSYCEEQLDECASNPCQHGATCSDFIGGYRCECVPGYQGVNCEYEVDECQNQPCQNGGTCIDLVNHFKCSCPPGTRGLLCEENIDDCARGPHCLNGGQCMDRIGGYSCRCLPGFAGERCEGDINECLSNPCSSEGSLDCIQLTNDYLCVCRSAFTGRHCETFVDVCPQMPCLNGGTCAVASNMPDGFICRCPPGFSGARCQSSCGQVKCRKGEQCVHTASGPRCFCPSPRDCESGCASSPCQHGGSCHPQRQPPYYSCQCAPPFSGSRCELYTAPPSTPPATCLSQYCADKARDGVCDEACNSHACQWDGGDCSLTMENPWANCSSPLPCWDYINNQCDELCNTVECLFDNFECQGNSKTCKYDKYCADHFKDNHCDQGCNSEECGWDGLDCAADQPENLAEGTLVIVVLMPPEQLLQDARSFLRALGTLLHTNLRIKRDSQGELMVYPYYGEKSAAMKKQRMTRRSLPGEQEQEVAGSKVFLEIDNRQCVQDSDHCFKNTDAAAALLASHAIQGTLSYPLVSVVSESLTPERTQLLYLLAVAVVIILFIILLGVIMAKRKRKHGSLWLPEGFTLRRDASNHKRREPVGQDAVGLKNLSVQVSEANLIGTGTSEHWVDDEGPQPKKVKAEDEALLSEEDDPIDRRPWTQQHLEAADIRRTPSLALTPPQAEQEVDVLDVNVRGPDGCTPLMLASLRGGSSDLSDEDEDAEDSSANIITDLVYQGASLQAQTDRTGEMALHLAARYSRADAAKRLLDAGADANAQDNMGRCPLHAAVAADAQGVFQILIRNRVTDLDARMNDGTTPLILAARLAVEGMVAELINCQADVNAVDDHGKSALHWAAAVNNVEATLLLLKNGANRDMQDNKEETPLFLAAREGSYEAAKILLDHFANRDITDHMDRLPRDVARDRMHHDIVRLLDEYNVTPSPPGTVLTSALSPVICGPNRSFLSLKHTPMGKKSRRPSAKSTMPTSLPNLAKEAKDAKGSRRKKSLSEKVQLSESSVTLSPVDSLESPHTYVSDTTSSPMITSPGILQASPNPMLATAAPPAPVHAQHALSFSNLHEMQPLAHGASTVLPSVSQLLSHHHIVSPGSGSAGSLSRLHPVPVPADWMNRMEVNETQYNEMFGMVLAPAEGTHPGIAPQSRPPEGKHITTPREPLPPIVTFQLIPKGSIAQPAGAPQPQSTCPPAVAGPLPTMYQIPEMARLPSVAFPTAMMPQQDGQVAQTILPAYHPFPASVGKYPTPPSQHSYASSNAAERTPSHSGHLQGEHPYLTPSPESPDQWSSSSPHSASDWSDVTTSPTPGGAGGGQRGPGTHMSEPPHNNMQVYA
Torsin-1A-interacting protein 2 (Homo sapiens), sequence (Q8NFQ8 whole entry, looked up): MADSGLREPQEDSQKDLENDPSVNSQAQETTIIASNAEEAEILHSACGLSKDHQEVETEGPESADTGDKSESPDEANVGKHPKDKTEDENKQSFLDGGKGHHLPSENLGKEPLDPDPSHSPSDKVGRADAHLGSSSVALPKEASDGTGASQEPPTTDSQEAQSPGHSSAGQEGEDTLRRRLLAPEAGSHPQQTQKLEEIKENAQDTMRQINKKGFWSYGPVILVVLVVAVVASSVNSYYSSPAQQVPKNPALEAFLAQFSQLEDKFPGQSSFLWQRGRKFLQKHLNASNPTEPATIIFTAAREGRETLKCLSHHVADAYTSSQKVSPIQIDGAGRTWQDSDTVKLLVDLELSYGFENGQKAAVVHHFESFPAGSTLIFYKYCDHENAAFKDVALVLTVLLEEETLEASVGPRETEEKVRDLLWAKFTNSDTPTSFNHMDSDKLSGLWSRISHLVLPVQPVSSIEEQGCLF
Pro-neuregulin-1, membrane-bound isoform (Homo sapiens), sequence (Q02297 whole entry, looked up, the tested form may be a part, canonical isoform): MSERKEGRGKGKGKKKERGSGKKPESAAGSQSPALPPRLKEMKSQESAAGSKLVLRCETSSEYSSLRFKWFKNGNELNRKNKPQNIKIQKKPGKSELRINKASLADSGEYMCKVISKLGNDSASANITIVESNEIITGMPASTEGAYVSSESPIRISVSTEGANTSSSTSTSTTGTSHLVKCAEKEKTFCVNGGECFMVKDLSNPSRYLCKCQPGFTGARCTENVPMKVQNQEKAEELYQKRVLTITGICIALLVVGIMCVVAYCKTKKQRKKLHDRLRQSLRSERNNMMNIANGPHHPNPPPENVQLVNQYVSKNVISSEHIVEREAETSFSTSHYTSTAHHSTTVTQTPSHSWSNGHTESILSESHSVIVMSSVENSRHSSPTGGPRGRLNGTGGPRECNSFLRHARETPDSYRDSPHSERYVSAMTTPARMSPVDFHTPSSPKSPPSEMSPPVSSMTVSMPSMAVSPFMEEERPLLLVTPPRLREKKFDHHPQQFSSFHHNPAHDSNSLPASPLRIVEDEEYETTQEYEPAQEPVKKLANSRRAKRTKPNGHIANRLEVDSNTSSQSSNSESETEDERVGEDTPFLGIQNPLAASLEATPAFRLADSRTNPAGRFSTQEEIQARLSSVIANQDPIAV

For the molecule `C=C(COC)/C(=C/C[C@@H](OC(=O)c1ccncc1)c1cccc(OCCO)c1)c1cnc2ccccc2c1`, the composite z-score in [1] was 0.234; in assay [2] it was 1.99; in assay [3] it was 0.0601; in [4] it was 1.19; in [5], 1.76; in [6], 1.14. Moreover, the composite z-score in assay [7] turned out to be 1.2; in assay [9], 1.47; in [10] it was 0.251; in assay [11], 1.55; in assay [15], 2.2; in [17] it was 0.266. Besides, the composite z-score came out at 1.61 in assay [18], 1.02 in [19] and 0.0892 in assay [20]. Also, the z-score in [8] was 0.589 (inactive); in [12], -19.8 (active); in assay [13], -20.6 (active); in assay [14], -3.52 (inactive); in [16] it was 0.682 (inactive).

With `COc1cc2c(cc1OC)CN(C(=O)[C@H]1[C@@H]3C(=O)O[C@@H](c4ccccc4)[C@@H](c4ccccc4)N3[C@@H](c3ccc(OCCO)cc3)[C@]13C(=O)Nc1ccc(C#CC4(O)CCCCCC4)cc13)CC2`, the composite z-score is 1.18 in assay [1]; 0.774 in [2]; -0.0358 in assay [3]; 0.326 in assay [4]; 1.51 in assay [5]; 1.25 in assay [6]. Also, the composite z-score was determined as 1.32 in [7]; 1.6 in assay [9]; 1.65 in assay [10]; 1.56 in assay [11]; 2.37 in assay [15]; 1.02 in assay [17]. Also, the composite z-score in [18] was 1.47; in assay [19], 1.09; in assay [20] it was 0.678. For the same molecule, the z-score is -0.126 (inactive) in [8]; 3.2 (inactive) in [12]; 1.28 (inactive) in assay [13]; 4.84 (inactive) in [14]; 2.32 (inactive) in assay [16].

As to `CCCN1C(=O)[C@]2(Cc3ccccc3)N=C(c3ccc(OCCCO)cc3)O[C@@H]2c2ccccc21`, the composite z-score in assay [1] was 0.224; in assay [2], 1.12; in assay [3], -0.0226; in [4] it was 0.347; in assay [5], 0.415; in [6], 0.305. Besides, the composite z-score in assay [7] was 1.3; in assay [9], 0.195; in assay [10] it was -0.198; in assay [11], 1.54; in [15], 3.26; in assay [17], -0.0159. The composite z-score in assay [18] is 1.74; in assay [19] it was 1.13; in assay [20], -0.0605. The z-score in [8] was -0.355 (inactive); in assay [12], -0.128 (inactive); in [13] it was -1.88 (inactive); in [14] it was 0.585 (inactive); in assay [16], 1.05 (inactive).

Take `NC(N)=NCc1cn(CCc2c[nH]c3ccccc23)nn1`: the composite z-score was -0.711 in assay [1]; 0.348 in [2]; -0.121 in assay [3]; 0.536 in assay [4]; 0.348 in assay [5]; 0.499 in [6]. The composite z-score is 0.992 in assay [7]; 0.225 in assay [9]; 0.132 in assay [10]; 0.974 in assay [11]; 1.01 in assay [15]; -0.166 in assay [17]. Further, the composite z-score in assay [18] worked out at 1.36; in assay [19], 0.646; in assay [20] it was 0.128. The z-score is 0.512 (inactive) in assay [8]; -0.289 (inactive) in assay [12]; -0.002 (inactive) in [13]; -1.38 (inactive) in [14]; -0.979 (inactive) in [16].

In the case of `COc1ccc([Si](C)(C)[C@@H]2[C@@H](CCn3cc([C@H](O)c4ccccc4)nn3)O[C@]3(C(=O)N(Cc4ccc(N5CCOC5=O)cc4)c4ccccc43)[C@H]2C)cc1`, the composite z-score in assay [1] is -0.28; in [2], 0.882; in [3] it was -0.0658; in [4], 0.512; in [5], 0.62; in [6] it was 0.61. Also, the composite z-score is 0.825 in [7]; 0.137 in [9]; 0.0854 in assay [10]; 1.55 in [11]; 0.995 in assay [15]; 0.047 in assay [17]. Besides, the composite z-score in assay [18] turned out to be 1.01; in [19] it was 1.12; in [20], 0.0711. The z-score in assay [8] is 0.216 (inactive); in assay [12] it was -0.113 (inactive); in assay [13] it was 0.984 (inactive); in assay [14] it was 2.04 (inactive); in assay [16], 1.87 (inactive).
